Assay results from PubChem BioAssay (NCI).
This is part of a sample that, as a whole, favours compounds with a hit. Of some 83,000 tested, about 20% had one in any assay.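 Note: values are percent growth. 100 is the growth of untreated cells, values between 100 and 0 indicate rising inhibition; between -100 and 0 indicates cell death.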 Unmarked numbers belong to inactive results. Activity calls are given as the source filed them. Rule for the calls: active = growth percent below 10; inactive = the rest.

Legend:
Test in all cases: NCI-60 one-dose screen, 48 h (100 = growth as untreated, 0 = no growth, -100 = all killed)
Conditions in all cases: 10 µM unless noted
SR leukemia = test system: SR leukemia
RPMI-8226 leukemia = test system: RPMI-8226 leukemia
OVCAR-8 ovarian = test system: OVCAR-8 ovarian
OVCAR-5 ovarian = test system: OVCAR-5 ovarian
OVCAR-4 ovarian = test system: OVCAR-4 ovarian
SK-OV-3 ovarian = test system: SK-OV-3 ovarian
IGROV1 ovarian = test system: IGROV1 ovarian
OVCAR-3 ovarian = test system: OVCAR-3 ovarian
HS 578T breast = test system: HS 578T breast
NCI/ADR-RES ovarian = test system: NCI/ADR-RES ovarian
T-47D breast = test system: T-47D breast
BT-549 breast = test system: BT-549 breast
MDA-MB-435 melanoma = test system: MDA-MB-435 melanoma
SW-620 colon = test system: SW-620 colon
MCF7 breast = test system: MCF7 breast
HCT-116 colon = test system: HCT-116 colon
KM12 colon = test system: KM12 colon
HCC-2998 colon = test system: HCC-2998 colon

| Compound | growth (SR leukemia) | growth (RPMI-8226 leukemia) | growth (OVCAR-8 ovarian) | growth (OVCAR-5 ovarian) | growth (OVCAR-4 ovarian) | growth (SK-OV-3 ovarian) | growth (IGROV1 ovarian) | growth (OVCAR-3 ovarian) | growth (HS 578T breast) | growth (NCI/ADR-RES ovarian) | growth (T-47D breast) | growth (BT-549 breast) | growth (MDA-MB-435 melanoma) | growth (SW-620 colon) | growth (MCF7 breast) | growth (HCT-116 colon) | growth (KM12 colon) | growth (HCC-2998 colon) |
| --- | --- | --- | --- | --- | --- | --- | --- | --- | --- | --- | --- | --- | --- | --- | --- | --- | --- | --- |
| CO[C@H]1/C=C/O[C@@]2(C)Oc3c(C)c(O)c4c(O)c(c5c(nc6cc(C)ccn65)c4c3C2=O)NC(=O)/C(C)=C\C=C\[C@H](C)[C@H](O)[C@@H](C)C(O)[C@@H](C)[C@H](OC(C)=O)[C@@H]1C (stereo partly specified) | 99.3% | 104% | 98.3% | 113% | 100% | 31.9% | 97% | 104% | 72% | 104% | -5.36% (active) | 97.4% | 104% | 114% | 103% | 94.9% | 108% | – |
| COc1cc2nc3cc([N+](=O)[O-])ccc3c(NCCCNCCO)c2cc1OC | -12.4% (active) | -1.84% (active) | -28.9% (active) | -15.2% (active) | -47.2% (active) | -59% (active) | -29.9% (active) | -44.6% (active) | -16.1% (active) | 93.3% | -30.1% (active) | -73.4% (active) | -100% (active) | -25% (active) | -28.5% (active) | -33.7% (active) | -33.6% (active) | -47.9% (active) |
| CCN1C(=O)N(CC)C2C1NC(=S)N2/N=C/C=C/c1ccccc1 (stereo unspecified) | 7.76% (active) | -8.74% (active) | 6.3% (active) | 59.6% | 46.9% | 20.4% | 21% | -8.49% (active) | 13.6% | 0.601% (active) | 46.5% | -10.3% (active) | -42.1% (active) | 25.6% | 13.8% | 5.71% (active) | 8.65% (active) | 19% |
| CC(C)(C)[C@H](OCc1cn([C@H]2C[C@@H](O)[C@@H](CO)O2)c(=O)[nH]c1=O)c1ccc(C#Cc2ccccc2)cc1[N+](=O)[O-] | 35.7% | 36.8% | 87% | 97.6% | 85% | 93.5% | 88% | 87.7% | 77.9% | 87.5% | 53.6% | 27.6% | 92.6% | 101% | 3.01% (active) | 32.3% | 84.9% | – |
| CCCCC/C=C/CCC(=O)N[C@H]1[C@H](Oc2c3cc4cc2Oc2ccc(cc2Cl)[C@@H](O[C@@H]2O[C@H](CO)[C@@H](O)[C@H](O)[C@H]2NC(C)=O)[C@@H]2NC(=O)[C@H](NC(=O)[C@@H]4NC(=O)[C@H]4NC(=O)[C@@H](Cc5ccc(c(Cl)c5)O3)NC(=O)[C@@H](N)c3ccc(O)c(c3)Oc3cc(O)cc4c3)c3ccc(O)c(c3)-c3c(O[C@H]4O[C@H](CO)[C@@H](O)[C@H](O)[C@@H]4O)cc(O)cc3[C@H](C(=O)O)NC2=O)O[C@H](CO)[C@H](O)[C@@H]1O | 95.5% | 120% | 101% | 114% | 110% | 111% | 101% | 104% | 50.1% | 96.5% | 119% | 107% | – | 102% | 98.5% | 101% | 111% | 101% |
| Cn1ncc(CC(=O)O)c1-n1nnc2cc(Cl)ccc2c1=O | 87.6% | 106% | 99.6% | 98.1% | 94.6% | 111% | 103% | 114% | 91.5% | 101% | 102% | 102% | – | 103% | 110% | 99.5% | 102% | 107% |
| CN(C)c1ccc(/C=N/NC(=O)CSc2nc3sc4c(c3c(=O)n2-c2ccccc2)CCCCC4)cc1 | 22.7% | 76.8% | 20.6% | 50.7% | 19.7% | 67.1% | 36.5% | 12% | 23.9% | 59.1% | 61.5% | 71.2% | – | 27.2% | 35% | 7.89% (active) | 38.5% | 39.4% |
| CCN1C(=O)N(CC)C2C1NN=c1s/c(=C\c3ccc([N+](=O)[O-])cc3)c(=O)n12 (stereo unspecified) | 19.9% | 24.3% | 15.3% | 35% | 47.7% | 42.8% | 22.6% | 7.68% (active) | 17.1% | 9.89% (active) | 23.9% | 32.7% | – | 19.8% | 7.6% (active) | 7.31% (active) | 19.6% | 11.4% |
| O=C(/C=C/c1ccc(Cl)cc1)c1ccc(-n2cc(CN3CCN(c4cc5c(cc4F)c(=O)c(C(=O)O)cn5C4CC4)CC3)nn2)cc1 | 13.1% | 11.5% | 83.6% | 100% | 94.4% | 84.6% | 59% | 90.5% | 65.3% | 94.8% | 93.4% | 90% | – | 81.7% | 51.2% | 2.68% (active) | 86.4% | 90.7% |
| CCN1CCN(c2nc(NNC(=O)c3ccc(OC)cc3)nc(N3CCN(C(c4ccccc4)c4ccccc4)CC3)n2)CC1 | -8.03% (active) | 12.3% | 63.1% | 106% | 49.1% | 48.3% | 72.3% | 11.7% | 46.2% | 73.4% | 43.4% | 81.1% | 18.3% | 32.4% | 15.9% | 20.8% | 36.9% | – |
| COc1ccccc1-c1nc2ccc3[nH]ncc3c2c2c1CCCC2 | 29.1% | 68.6% | 81.2% | 103% | 85.6% | 80.5% | 58.9% | 114% | 44.8% | 80.6% | 74.2% | 77.1% | – | 82.6% | 68.7% | 64.9% | 31% | 113% |
| O=[N+]([O-])c1ccc(Oc2cccc3c(Oc4ccc([N+](=O)[O-])cc4[N+](=O)[O-])cccc23)c([N+](=O)[O-])c1 | 77.5% | 95.6% | 77.7% | 109% | 87.8% | 83.1% | 79.6% | 95.2% | 88.1% | 79.9% | 81.7% | 82.4% | 106% | 87.8% | 76.6% | 83.1% | 86.7% | – |
| CC(C)(C)n1cc(-c2ccnc(NCCNS(=O)(=O)c3ccc(Br)cc3)c2)c(-c2cccc(O)c2)n1 | -10.5% (active) | 3.61% (active) | 35.7% | 47.5% | 42.8% | 53.2% | 40.4% | 38.6% | 16.8% | 33% | 8.09% (active) | 30.8% | – | 5.53% (active) | 8.18% (active) | 19.7% | 17.3% | -17.5% (active) |
| O=C(N/N=C/c1ccccc1Cl)c1ccccc1Nc1ccnc(C(F)(F)F)c1 | -3.24% (active) | -34.9% (active) | 7.58% (active) | 6.58% (active) | -1.98% (active) | -8.48% (active) | 9.79% (active) | 3.44% (active) | 19.3% | 4.04% (active) | -14.3% (active) | 15.7% | – | 16.6% | 9.9% (active) | 13.3% | 10.4% | -20.7% (active) |
| CN1CCN(Cn2nc(-c3cc(Cl)cc(Cl)c3Cl)oc2=S)CC1 | 70.4% | 160% | 96% | 93.6% | 92.8% | 100% | 97.8% | 99.2% | 91.2% | 99% | 98.9% | 94.9% | – | 100% | 97.5% | 97.5% | 94.2% | 105% |
| CCCn1cnc2c(c1=N)C(c1ccc(Cl)cc1)c1sc3c(F)cccc3c1O2 (stereo unspecified) | 24.7% | 29.6% | 86.4% | 81.6% | 66.2% | 102% | 59.5% | 81.4% | 91.2% | 80.7% | 64.6% | 105% | – | 55.5% | 32.3% | 57.8% | 66.6% | -20% (active) |
| O=c1oc2ccccc2cc1-c1nn(-c2ccccc2)cc1/C=N/Nc1nc(-c2ccccc2)c(N=Nc2ccccc2)s1 | 21.9% | 63.1% | 77.9% | 102% | 84.7% | 82.8% | 81.7% | 57.1% | 87.5% | 63.7% | 57.4% | 61.8% | – | 43.4% | 44.3% | 56.9% | 44.7% | 85.6% |
